TSG101-PTAP inh: blocks PTAP/TSG101 interaction to inhibit HIV-1 budding | Q99816 | Fluorescence polarization, FITC-PTAP peptide / Tsg101 binding | Potency, µM (doses to about 115 µM), usual class: inhibitors | 340,000 tested, under 10 active; active = well fitted inhibition curve with a large enough effect in the main read-out, with a control signal flat, not every such curve was filed as active; inconclusive = small, poorly fitted or top-dose-only effect, or effect the other way, or a change in a side signal; inactive = no such curve, though single readings can be large or run the other way
Target sequence (Q99816 whole entry, looked up): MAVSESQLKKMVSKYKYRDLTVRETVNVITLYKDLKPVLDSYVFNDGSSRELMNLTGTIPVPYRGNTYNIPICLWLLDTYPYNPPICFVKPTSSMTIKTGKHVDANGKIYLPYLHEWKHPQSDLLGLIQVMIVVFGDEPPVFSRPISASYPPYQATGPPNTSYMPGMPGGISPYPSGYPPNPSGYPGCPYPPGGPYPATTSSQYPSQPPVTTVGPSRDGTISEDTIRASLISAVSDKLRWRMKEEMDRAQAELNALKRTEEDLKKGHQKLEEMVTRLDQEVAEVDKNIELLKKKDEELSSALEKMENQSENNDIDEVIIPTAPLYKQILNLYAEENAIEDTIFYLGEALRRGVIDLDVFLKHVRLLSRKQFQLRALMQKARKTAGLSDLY
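FP read-out: FITC-PTAP peptide, 50 nM final, binding Tsg101 binding domain, 10 uM final; 20 min, r.t.; 10 mM HEPES pH 7.5, 0.15 M NaCl, 0.01% Tween 20, 3 mM EDTA, 0.1 mM TCEP.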
PINK1 expr mod: PINK1 expression modulation | PINK1 immunofluorescence, high-content cytometry, 24 h | Potency, µM (titrated, usually from 76.6 µM), usual class: activators | 410,000 compounds, 0.2% hits; active = well fitted activation curve with a large enough effect; inconclusive = small, poorly fitted or top-dose-only effect; cell line not stated here; note: nearly all actives have a fitted effect of over 65% in size
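PINK1 protein, normally rapidly degraded, was detected by immunofluorescence after 24 hour compound treatment of a stable cell line. Titration data (5 concentrations) came from laser-scanning cytometry, with CCCP-treated wells as controls.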
SW480 rerep: induces DNA re-replication in SW480 colon adenocarcinoma cells | 340,000 compounds, 1.8% hits | Potency, µM (highest dose often 46.1 µM), hits mostly activators | AID 624297 | SW480 DNA re-replication, Hoechst DNA content imaging, 48 h; note: nearly all actives have a fitted effect of over 55% in size
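DNA re-replication was detected as more nuclei of elevated Hoechst intensity after 48 hr exposure to compound (23 nL pinned per well of 250 cells).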
KB-V1 cytotox: kills drug-selected multidrug resistant KB-V1 cells; KB-V1 MDR cells viability, CellTiter-Glo, 72 h; Potency, µM (series often up to 46.1 µM), usual class: cytotoxic; 400,000 compounds, 3.4% hits; AID 1347076; note: nearly all actives have a fitted effect of over 60% in size
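KB-V1 cells (P-gp-expressing MDR subline of KB-3-1) in phenol-red-free DMEM with 10% FBS were exposed to library compounds over a concentration series for 72 h at 37 degrees C. Viability read by CellTiter-Glo luminescence; concentration-effect curves fitted after normalization.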
MCF10A rereplic: induces DNA re-replication in MCF 10a normal breast cells. MCF 10A DNA re-replication, Hoechst nuclear intensity, 48 h. Potency, µM (highest dose often 46.1 µM), usual class: activators. 350,000 compounds, 2.9% hits. AID 624296; note: nearly all actives have a fitted effect of over 50% in size
KB-3-1 cytotox: KB-3-1 parental cell cytotoxicity; KB-3-1 viability, CellTiter-Glo ATP luminescence, 72 h; Potency, µM (top dose mostly 46.1 µM), hits mostly cytotoxic; 400,000 compounds, 1.4% hits; AID 1347075; note: nearly all actives have a fitted effect of over 60% in size
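Cells are dispensed, compounds pinned in, plates held at 37 °C for 72 h, then CellTiter-Glo is added and luminescence read after 10 minutes. Cell line: parental KB-3-1 in phenol-red-free DMEM, 10% FBS.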
A number is an active result; . = inactive; ? = inconclusive; / = not tested or not shown. Shown are actives, neighbours in structure and some others; about 6.8% of the full set was active somewhere. Unless noted, calls come from the whole dose curve; as a rule, active = well fitted curve in the direction sought with a large enough effect; inconclusive = small, poorly fitted or top-dose-only effect, or another doubt; inactive = no such curve, though single readings can be large; an effect the other way counts as inactive or inconclusive.

SMILES	TSG101-PTAP inh	PINK1 expr mod	SW480 rerep	KB-V1 cytotox	MCF10A rereplic	KB-3-1 cytotox
Cc1nn(C)c(C)c1CN(Cc1nc(-c2cc(F)ccc2F)oc1C)C1CC1	.	.	.	16µM	.	.
CCOC(=O)c1c(C)[nH]c(C)c1C(=O)CSc1nc2ccccc2[nH]1	.	?	.	23µM	.	.
Cc1nn2c(COc3ccc(NC(=O)C(C)C)cc3)nnc2c2ccccc12	.	.	.	.	.	.
CCn1c(CN2CCCCC2)nc2cc(NC(=O)c3cccc([N+](=O)[O-])c3)ccc21	/	.	/	.	/	.
Cc1c(Cl)c([N+](=O)[O-])nn1Cc1ccc(C(=O)Nc2ccc(Cl)cn2)o1	.	.	.	3.66µM	?	.
O=S(=O)(c1ccc2nc(Nc3ccc(Br)cc3F)ccc2c1)N1CCCCC1	/	.	/	?	/	.
Cc1oc(-c2ccc(C(=O)NCCC(C)C)cc2)nc1CN1CCc2ccccc21	/	.	/	?	/	7.3µM
CCCCCOC(=O)c1[nH]c2c(c1C)C(=O)C(C(=O)OC)C(C)C2 (stereo not drawn)	.	.	?	18µM	21µM	?
CCOc1ccc(NC(=S)Nc2ccc(C)c([N+](=O)[O-])c2)cc1	.	.	.	16µM	.	.
CC(=O)Nc1ccc(OCc2cccc([N+](=O)[O-])c2)cc1	.	.	.	.	.	.
COc1ccc(OC)c(CN2CCN(C(=O)c3cccc(S(=O)(=O)Nc4ccc(F)cc4)c3)CC2)c1	.	.	.	15µM	.	?
CCOc1ccccc1NC(=O)CN1C(=O)COc2ccc(S(=O)(=O)N3CCCCC3)cc21	/	.	/	/	/	/
COc1ccc(N(C)S(=O)(=O)c2cccc(C(=O)NCc3ccc(C)cc3)c2)cc1	.	.	.	6.5µM	.	.
COc1ccc2nc(C)cc(SCC(=O)Nc3c(C)cc(C)cc3C)c2c1	.	.	.	13µM	.	.
Cc1nc(-c2ccc(Cl)cc2)sc1CCNC(=O)c1ccco1	/	.	/	.	/	.
Cc1ccc(-n2c(=O)[nH]c3c(C(N)=O)nc(C(C)C)nc32)cc1	.	.	?	.	.	.
Cc1cccc(NC(=O)C2CCCN(S(=O)(=O)c3ccc4c(c3)CCCC(=O)N4)C2)c1 (stereo not drawn)	/	.	/	.	/	.
CCOc1ccccc1C1C(C#N)=C(N)Oc2cc(N)ccc21 (stereo not drawn)	.	.	?	.	23µM	.
Cc1cccc(-c2ccc(O)cc2CN2CCN(c3ncc(Cc4ccccc4)cn3)CC2)c1	/	/	/	?	/	.
C/C=C(\C)C(=O)OC1[C@H](OC(C)=O)C2(CO)C(CC1(C)C)C1=CCC3C4(C)CCC(O[C@@H]5O[C@H](C(=O)O)[C@@H](O[C@@H]6O[C@H](CO)[C@@H](O)[C@H](O)[C@H]6O)[C@H](O)[C@H]5O[C@H]5O[C@H](CO)[C@@H](O)[C@H](O)[C@H]5O)[C@](C)(CO)C4CCC3(C)[C@]1(C)C[C@H]2O (stereo partly drawn)	.	.	.	?	6.51µM	.
CCOC(=O)c1c(S(=O)(=O)NCC(=O)N(C)c2ccc(C)cc2)c(C)n(C)c1C	/	.	/	?	/	.
O=C(Nc1nc(-c2ccccn2)cs1)c1ccc(-c2ccccc2F)o1	.	.	?	.	21µM	?
CCn1nc(C)c2c(-c3ccccc3)cc(=O)n(C(C)C(=O)NCCC(C)C)c21 (stereo not drawn)	/	.	/	.	/	.
CCc1ccc(S(=O)(=O)Nc2cc3c(cc2C)n(C)c(=O)n3C)cc1	.	.	.	.	?	5.2µM
CCCCC(=O)N(c1ccc(OCC)cc1)C1C=CS(=O)(=O)C1 (stereo not drawn)	.	/	.	.	13µM	.
O=C(NC(NC(=S)Nc1c(Cl)cc(Cl)cc1Cl)C(Cl)(Cl)Cl)OCc1ccccc1 (stereo not drawn)	.	?	?	12µM	13µM	?
COc1ccc(C)cc1NC(=O)CSc1nnnn1Cc1ccccc1	.	.	.	.	.	.
COc1ccc(NC(=O)c2oc3ccccc3c2NC(=O)c2cc(=O)c3ccccc3o2)cc1	/	.	/	.	/	.
N#CN=c1snc(-c2ccccc2Cl)n1-c1ccc(F)cc1	/	.	/	.	/	.
CC(=O)N(C)C1=C(N2CCOCC2)C(=O)c2ccccc2C1=O	.	.	?	12µM	0.73µM	1.2µM
